CYP2C19 activ: activators of human cytochrome P450 2C19. P33261. recombinant CYP2C19, luciferin-H EGE luminescence; stronger effect = higher value; 0 = fully inhibited enzyme, 1 = untreated enzyme. activation factor at 5 µM. 96,000 tested, under 10 active. AID 1025;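 active means activation factor of at least 2 at 5 µM in the primary screen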;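 further: 0 = wells with 2.5 mM tranylcypromine and 1 = vehicle-only wells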
CYP2C9 activ: activators of human CYP2C9 | AID 1024 | activation factor at 5 µM | recombinant CYP2C9, luciferin-H conversion, luminescence; stronger effect = higher value; factor 1 = untreated enzyme, 0 = blocked | actives 1.4% (n = 96,000);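 active means activation factor of 2 or more for CYP2C9 at a 5 µM dose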;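 further: 0 = sulfaphenazole-blocked wells and 1 = vehicle-only wells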
Target sequence (P11712 whole entry, looked up): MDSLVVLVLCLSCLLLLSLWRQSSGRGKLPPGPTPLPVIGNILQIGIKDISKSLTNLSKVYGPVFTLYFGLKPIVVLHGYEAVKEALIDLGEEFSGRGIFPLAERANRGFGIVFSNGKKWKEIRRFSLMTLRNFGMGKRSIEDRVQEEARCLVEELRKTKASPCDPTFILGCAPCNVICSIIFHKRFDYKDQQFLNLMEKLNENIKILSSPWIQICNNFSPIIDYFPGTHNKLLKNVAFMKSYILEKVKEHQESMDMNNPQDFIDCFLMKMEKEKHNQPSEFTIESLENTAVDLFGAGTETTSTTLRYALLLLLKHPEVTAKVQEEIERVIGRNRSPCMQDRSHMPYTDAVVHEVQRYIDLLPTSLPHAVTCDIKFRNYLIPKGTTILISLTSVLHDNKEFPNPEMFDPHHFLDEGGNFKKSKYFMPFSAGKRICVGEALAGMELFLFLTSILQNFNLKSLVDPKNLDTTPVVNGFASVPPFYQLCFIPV
Cav32 inh: human Cav3.2 channel inhibition, primary screen. Cav3.2-expressing cells, Fluo-4 calcium fluorescence FDSS; stronger effect = lower value. B-score at 10 µM. actives 4% (n = 100,000). AID 449739;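 active means single-dose well whose peak fluorescence ratio is a statistical outlier from its plate by either plate-standardised score or position-corrected B-score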
CYP2C9 inhib: human CYP2C9 inhibition; inhibition, % at 5 µM; actives 20% (n = 96,000); CYP2C9 Supersomes, luciferin-H conversion, luminescence; P11712;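 active means blocking of liver enzyme CYP2C9 beyond about 50% at 5 µM, limit read from the data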
CYP2C19 inh: human CYP2C19 inhibition; P33261; inhibition, % at 5 µM; actives 21% (n = 96,000); CYP2C19 Supersomes, luciferin-H EGE luminescence, 30 min;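 active means CYP2C19 inhibition above a set limit at 5 µM in the primary screen, cut at about 50% in these data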;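 further: plate controls were negative control wells for no effect and 2.5 mM tranylcypromine positive control for full effect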
The depositor's hits bear a star; . = no result shown. Hits are enriched below; roughly 27% of the tested compounds scored in any of these assays.

SMILES	CYP2C19 activ	CYP2C9 activ	Cav32 inh	CYP2C9 inhib	CYP2C19 inh
O=C(NCCO)c1ccccc1O	1	1.1	0.00758	-10.4	-3.3
O=C(Nc1ccc2c(c1)OCCO2)c1cccc(S(=O)(=O)N2CCCCC2)c1	0.6	0.4	-1.34	63.0*	41.4
Cn1c(N)c(C(=O)COC(=O)Cc2ccsc2)c(=O)n(C)c1=O	1	1.1	-0.734	-7.0	-0.7
COc1ccc(NC(=O)CCn2cccc2)cc1	0.5	1	0.257	3.0	51.3*
COCCN1CN(S(=O)(=O)c2ccccc2)c2nc3ccccc3nc21	0.2	0.4	-0.32	63.3*	83.3*
Cc1c(C(=O)O)c2cc(O)ccc2n1-c1ccccc1	0.7	0.6	0.763	36.4	34.1
Cc1ccccc1CSCC(=O)NC(=O)NCc1ccco1	0.9	0.9	-2.62	5.4	9.5
COC(=O)c1sc(N)c(C(=O)OC)c1CSc1nnnn1C	0.1	0.5	1.23	54.6*	91.6*
CC(NC(=O)c1ccnc(C(C)(C)C)c1)c1ccccc1 (stereo not drawn)	0.4	0.4	0.717	55.3*	55.6*
COC(=O)[C@H]1C[C@H]1[C@@H](NC(=O)c1ccc[nH]1)c1ccccc1	.	.	-0.853	.	.
CCCn1nc2cc(C(=O)NCCc3cccs3)ccc2c1OCC	0.5	0.7	0.142	34.1	54.2*
Cn1c(=O)[nH]c(=O)c2c1nc(Sc1nc3ccccc3s1)n2Cc1ccccc1	0.8	0.8	-1.64	22.1	19.3
Cc1ccc(C(=O)OCC(=O)Nc2ccccc2C(F)(F)F)cc1S(=O)(=O)N1CCOCC1	0.8	0.7	-0.278	31.9	18.0
CC(C)=CC1C(C(=O)Nc2ccc(Br)cn2)C1(C)C (stereo not drawn)	0.8	0.7	.	34.9	22.7
CC(C)N(C(=O)CN1C(=O)NC2(CCCCCC2)C1=O)C(C)C	1.1	1.1	0.469	-10.4	-5.8
CCOCCCNCc1ccc(OC)cc1	0.8	1	0.406	-3.9	24.8
Cc1ccc(OCC(=O)Nc2ccc(N3CCOCC3)cc2)cc1	1	1	1.25	4.1	0.0
O=C(CSc1nc2ccccc2o1)Nc1ccccc1	0.4	1	-0.964	1.6	63.4*
CCCCCCCCCCn1c2c(c(=N)c3c1CCC3)CCC2	0.8	0.9	-7.01*	12.9	19.2
CCOC(=O)C1=C(C)NC(C)=C(C(=O)OCC)C1	0.7	0.9	-0.262	11.2	27.7
COc1cc(C)c(Cl)cc1S(=O)(=O)NCc1ccncc1	0	0.5	1.15	50.5*	97.9*
COC(C(=O)Nc1ccccc1F)c1ccccc1 (stereo not drawn)	0.3	1.1	0.739	-12.9	66.4*
COc1nnc(-c2ccc(N3CCOCC3)c(NC(=O)c3ccco3)c2)c2ccccc12	0.8	0.3	-0.43	65.3*	25.0
CC(NC(=O)CN(C)Cc1nc2ccccc2c(=O)[nH]1)c1ccccc1 (stereo not drawn)	0.7	0.7	0.115	29.3	31.9
CNc1sc(C(=O)c2ccccc2F)c(N)c1-c1nc2ccccc2s1	0.1	0.2	-0.97	84.3*	88.8*
SMILES	CYP2C19 activ	CYP2C9 activ	Cav32 inh	CYP2C9 inhib	CYP2C19 inh
Clc1ccc(CNC2CCCC2)cc1	0.2	0.8	-0.426	18.9	78.4*
Cc1cccc(NC(=O)CN2C(=O)COc3ccc(Cl)cc32)c1C	0.1	0.7	-5.35*	32.2	88.4*
CN(C)c1oc(-c2ccccc2Cl)nc1C#N	0.4	2.8*	.	-179.3	61.8*
COC(=O)c1ccc2c(c1)N(C)C(=O)CS2	0.9	0.9	0.944	5.8	10.8
COc1ccc(N2CCN(C(=O)CCc3ccc(S(=O)(=O)NC(C)C)cc3)CC2)cc1	.	.	0.0991	.	.
CCCCOn1c(C)c(C(=O)OCC)c2c3no[n+]([O-])c3ccc21	0.6	0.4	-0.0536	62.5*	45.0
CCOC(=O)c1cnn(-c2c(Cc3ccccc3)c(C)nc3c(-c4ccccc4)c(C)nn23)c1N	1.3	1	-0.346	1.3	-25.5
COc1ccccc1CN(Cc1cc2cc(C)ccc2[nH]c1=O)Cc1nnnn1CC1CCCO1 (stereo not drawn)	0.8	0.4	-2.46	56.5*	24.3
COc1cc(C2CC(=O)N3CN(c4ccccc4C)CSC3=C2C#N)cc(OC)c1OC (stereo not drawn)	0.6	0.4	0.824	63.8*	36.8
COc1ccc(C2N(c3cc(Cl)ccc3OC)C(=O)C3CCCN32)cc1OC (stereo not drawn)	0.5	2*	0.822	-96.2	48.8
CCOc1cc2[nH]c(=O)n(CCCCC(=O)N3CCCCCC3)c(=O)c2cc1OCC	.	.	0.56	.	.
CC(NC(=O)c1ccccc1NC(=O)c1ccco1)c1ccccc1 (stereo not drawn)	0.6	0.3	1.84	69.6*	36.4
O=C(NCC(c1cccnc1)N1CCN(c2ccccc2)CC1)C1CCCCC1 (stereo not drawn)	1	1	0.197	-4.4	4.0
COc1cccc(OC)c1OCC(O)CN1CCN(c2ccccc2)CC1 (stereo not drawn)	1	1.1	0.842	-14.4	2.9
COCCCn1c(SCC(=O)NCc2ccccc2)nc2ccccc2c1=O	.	.	-0.32	.	.
COc1ccccc1NC(=O)NC1(C(=O)N2CCC(O)CC2)CCCCC1	1.1	1	-0.389	2.3	-6.2
Cc1ccc(CO/N=C\Cc2snc(Sc3ncc(C(F)(F)F)cc3Cl)c2C#N)cc1	0.5	1.2	-1.83	-18.8	51.7*
CCOC(=O)NC(Nc1nc2ccccc2s1)(C(=O)OCC)C(F)(F)F (stereo not drawn)	0.1	0.2	-1.39	82.9*	93.3*
CCOc1ccc(OCC)c(S(=O)(=O)NCc2ccccn2)c1	0.6	0.9	0.377	14.1	43.4
C=C(C)CSc1nc(N)cc(=O)[nH]1	1	1	0.973	-1.3	4.0
COc1ccc(S(=O)(=O)NCc2cccs2)cc1	0.1	1.2	0.558	-15.8	94.8*
CC(C)CCN1CN(S(=O)(=O)c2cccs2)c2nc3ccccc3nc21	0.9	0.9	0.26	13.5	11.6
CCN(CC)C(=O)CSc1nnc(-c2ccc(O)cc2)n1CC1CCCO1 (stereo not drawn)	1	1	0.35	-1.9	0.8
CN=C(Nc1cc(C)nn1-c1ccccc1)c1ccccc1	0.2	0.7	-0.0454	30.1	81.1*
O=C(c1ccc2c(=O)n3c(nc2c1)CCCCC3)N1CCN(Cc2ccccc2)CC1	0.4	0.3	2.61	72.6*	55.1*
Fc1cccc(-c2cc3nc4c(c(N5CCC6(CC5)OCCO6)n3n2)CCCC4)c1	0.7	0.3	-0.611	74.1*	25.6
CCOc1ccc(NS(=O)(=O)c2ccc(NS(=O)(=O)c3ccc(SC)cc3)cc2)cc1	0.7	0.1	-2.57	86.8*	34.9
O=C(CSc1nnnn1C1CCCC1)Nc1ccc2c(c1)OCO2	0.6	0.5	-0.453	54.8*	39.2
Cn1nc(-c2ccc(N3CCCCC3)c(NC(=O)c3ccco3)c2)c2ccccc2c1=O	0.4	0	-0.0667	96.3*	58.8*
